Growth data for seven compounds are collected here from PubChem BioAssay (NCI).

Some test systems named below: MOLT-4 leukemia; SR leukemia; RPMI-8226 leukemia; OVCAR-8 ovarian; OVCAR-5 ovarian; OVCAR-4 ovarian; SK-OV-3 ovarian; IGROV1 ovarian; OVCAR-3 ovarian; HS 578T breast; NCI/ADR-RES ovarian; T-47D breast; BT-549 breast; MDA-MB-435 melanoma; SW-620 colon; MCF7 breast; HCT-116 colon; HCC-2998 colon; KM12 colon.
What all share (assay): NCI-60 one-dose screen, 48 h (100 = growth as untreated, 0 = no growth, -100 = all killed)
Holding throughout (settings): 10 µM unless noted

Each structure is given as a SMILES string. The panel holds about 83,000 compounds, 20% with a hit somewhere; the sample as a whole holds those more often.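 Plates (96-well) were seeded with cells, treated with compound at one concentration, and incubated for 48 hours before percent growth was determined.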 Values without a mark were called inactive. Calls of active or inactive are those of the source. Rule for the calls: active = growth percent below 10; inactive = the rest.

As for `O=C1C2C(C(=O)[N]1[Hg][c]1cccs1)C1(Cl)C(Cl)=C(Cl)C2(Cl)C1(Cl)Cl` (stereo not drawn), the growth is 3.08% (active) in the assay with MOLT-4 leukemia; 1.72% (active) with SR leukemia; -11.4% (active) in the assay on RPMI-8226 leukemia; 11.9% in the assay on OVCAR-8 ovarian; 13.7% in the assay with OVCAR-5 ovarian; 37.3% in the assay on OVCAR-4 ovarian. Further, the growth in the assay with SK-OV-3 ovarian is 102%; with IGROV1 ovarian it was 0.499% (active); in the assay on OVCAR-3 ovarian, -91.1% (active); with HS 578T breast, 42%; with NCI/ADR-RES ovarian, 21%; with T-47D breast it was -78.5% (active). Further, the growth in the assay on BT-549 breast is -1.18% (active); in the assay on MDA-MB-435 melanoma, 7.41% (active); in the assay with SW-620 colon, -40.4% (active); with MCF7 breast, -13.1% (active); in the assay with HCT-116 colon it was -31.9% (active); in the assay with HCC-2998 colon it was 49.7%. Also, in the assay with KM12 colon, the growth is 87.3%.

With `CC(C)COC(C[N+](=O)[O-])C(Cl)(Cl)Cl` (stereo not drawn), the growth in the assay on MOLT-4 leukemia was 103%; in the assay on SR leukemia, 94.7%; in the assay with RPMI-8226 leukemia, 116%; with OVCAR-8 ovarian, 101%; in the assay with OVCAR-5 ovarian it was 109%; in the assay on OVCAR-4 ovarian it was 101%. In addition, the growth was 106% in the assay with SK-OV-3 ovarian; 103% in the assay with IGROV1 ovarian; 115% in the assay with OVCAR-3 ovarian; 119% in the assay with HS 578T breast; 94.2% in the assay on NCI/ADR-RES ovarian; 111% with T-47D breast. In addition, the growth with BT-549 breast is 106%; in the assay on MDA-MB-435 melanoma, 111%; with SW-620 colon, 107%; with MCF7 breast it was 98.8%; in the assay with HCT-116 colon, 111%; in the assay on HCC-2998 colon, 102%. For the same compound, the growth in the assay with KM12 colon is 104%.

For the compound `COC(=O)[C@@H](C)C[C@H](Cc1ccccc1)NC(=O)c1csc([C@@H](C[C@H](C(C)C)N(C)C(=O)[C@@H](NC(=O)CN(C)C)C2CC2)OC(C)=O)n1`, the growth was 16.6% in the assay on MOLT-4 leukemia; 3.74% (active) with SR leukemia; 34.3% in the assay with RPMI-8226 leukemia; 20.1% with OVCAR-8 ovarian; 56.3% with OVCAR-5 ovarian; 54.4% with OVCAR-4 ovarian. In addition, the growth in the assay with SK-OV-3 ovarian is 42.2%; in the assay on IGROV1 ovarian, 28.4%; with OVCAR-3 ovarian, 1.63% (active); with HS 578T breast it was 32.3%; in the assay with NCI/ADR-RES ovarian, 54.7%; in the assay on T-47D breast, 72.8%. For the same compound, the growth in the assay on BT-549 breast is -21.1% (active); with MDA-MB-435 melanoma, 0.597% (active); with SW-620 colon, 35.8%; in the assay on MCF7 breast, 17.7%; with HCT-116 colon it was 3.84% (active); in the assay on HCC-2998 colon it was 16%. For the same compound, in the assay on KM12 colon, the growth is 7.64% (active).

Turning to `O=C1Nc2ccccc2C2c3cccn3-c3ccccc3CN12` (stereo not drawn), the growth is 29.3% in the assay on MOLT-4 leukemia; 19% in the assay with SR leukemia; 55.2% with RPMI-8226 leukemia; 63.3% in the assay on OVCAR-8 ovarian; 82.3% in the assay with OVCAR-5 ovarian; 71.7% in the assay with OVCAR-4 ovarian. Further, the growth with SK-OV-3 ovarian was 46.7%; with IGROV1 ovarian, 62.9%; with OVCAR-3 ovarian, 41.7%; in the assay with HS 578T breast it was 64.2%; with NCI/ADR-RES ovarian it was 20.9%; in the assay with T-47D breast it was 27.7%. In addition, the growth with BT-549 breast was 50.7%; in the assay on MDA-MB-435 melanoma, -15% (active); in the assay with SW-620 colon it was 24.5%; in the assay with MCF7 breast, 38.8%; in the assay with HCT-116 colon, 41.7%; in the assay with HCC-2998 colon, 71.1%. In addition, in the assay with KM12 colon, the growth is 30.3%.

With `COc1cc2ncnc(Nc3ccc(F)c(Cl)c3)c2cc1OCC(=O)N1CCN(C)CC1`, the growth was 81.2% in the assay on MOLT-4 leukemia; 74.5% with SR leukemia; 90.5% with RPMI-8226 leukemia; 90% with OVCAR-8 ovarian; 78.4% in the assay on OVCAR-5 ovarian; 79.5% in the assay on OVCAR-4 ovarian. For the same compound, the growth is 13.7% with SK-OV-3 ovarian; 48.2% with IGROV1 ovarian; 78.2% with OVCAR-3 ovarian; 93.4% with HS 578T breast; 86.7% with NCI/ADR-RES ovarian; 70% with T-47D breast. Besides, the growth in the assay with BT-549 breast is 89.6%; in the assay with MDA-MB-435 melanoma, 102%; with SW-620 colon, 105%; in the assay on MCF7 breast it was 80.4%; in the assay with HCT-116 colon it was 91.3%; in the assay with HCC-2998 colon it was 102%. Further, the growth in the assay on KM12 colon is 96.4%.

Regarding `O=C1NC(=O)C(=Cc2cccn2CCCCCn2c3ccccc3c(=O)c3ccccc32)C(=O)N1`, the growth was 93.3% with MOLT-4 leukemia; 86.7% in the assay with SR leukemia; 92% in the assay with RPMI-8226 leukemia; 102% in the assay with OVCAR-8 ovarian; 101% in the assay with OVCAR-5 ovarian; 99.8% in the assay with OVCAR-4 ovarian. The growth with SK-OV-3 ovarian was 108%; in the assay on IGROV1 ovarian it was 99.4%; with OVCAR-3 ovarian, 105%; in the assay with HS 578T breast it was 106%; in the assay with NCI/ADR-RES ovarian it was 99.5%; with T-47D breast it was 87.3%. Further, the growth in the assay on BT-549 breast is 104%; in the assay with MDA-MB-435 melanoma, 97.7%; in the assay with SW-620 colon, 105%; in the assay with MCF7 breast, 84.7%; with HCT-116 colon it was 82.2%; in the assay on HCC-2998 colon, 105%. The growth in the assay with KM12 colon was 103%.

Consider `CCOC(=O)[C@@H](C)C[C@H](Cc1ccccc1)NC(=O)c1csc([C@@H](C[C@H](C(C)C)N(C)C(=O)[C@@H](NC(=O)[C@H]2CCCCN2C)C(C)(C)C)OC(C)=O)n1`, for which the growth in the assay with MOLT-4 leukemia is 7.61% (active); in the assay with SR leukemia it was 3.63% (active); in the assay with RPMI-8226 leukemia, 11.9%; in the assay on OVCAR-8 ovarian, 6.71% (active); with OVCAR-5 ovarian, 32.3%; with OVCAR-4 ovarian, 42.7%. Moreover, the growth in the assay with SK-OV-3 ovarian is 13.2%; in the assay with IGROV1 ovarian, 18.1%; in the assay on OVCAR-3 ovarian it was -6.79% (active); in the assay on HS 578T breast it was 6.42% (active); in the assay on NCI/ADR-RES ovarian it was 6.69% (active); with T-47D breast, 62.7%. The growth in the assay on BT-549 breast was -27.2% (active); with MDA-MB-435 melanoma, -66.4% (active); in the assay on SW-620 colon, 26.2%; with MCF7 breast, 13.8%; with HCT-116 colon, 2.35% (active); in the assay on HCC-2998 colon, -2.49% (active). Also, in the assay with KM12 colon, the growth is 3.85% (active).
